This passage reports Inhibition % results from article PMC9574860, “Chemical Toolkit for PARK7: Potent, Selective, and High-Throughput” (Journal of Medicinal Chemistry, 2022).

The whole screen tested about 7,900 compounds, of which about 400 (5.1%) showed an effect of 50% or more. Only a selection was taken, and strong results are over-represented in it overall.

Parkinson's disease protein 7 (PARK7/DJ1), sequence (Q99497 whole entry, looked up, the tested form may be a part): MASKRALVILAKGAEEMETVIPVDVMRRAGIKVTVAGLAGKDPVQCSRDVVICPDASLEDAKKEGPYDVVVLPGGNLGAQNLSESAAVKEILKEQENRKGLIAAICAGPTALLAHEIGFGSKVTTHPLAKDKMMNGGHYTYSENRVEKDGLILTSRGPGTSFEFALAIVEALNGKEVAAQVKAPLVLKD

For the assay, the target named is Parkinson's disease protein 7 (PARK7/DJ1) (human, UniProt Q99497). Briefly: primary screen, percent inhibition; read as competition with a fluorescent probe by fluorescence polarization; higher = more effect of the substance. The following applies: 100 µM. A digest of the protocol:
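Covalent fragments at 100 μM final were incubated 2 h with 0.2 μM PARK7, then 20 nM probe JYQ-107 added for a further 2 h. Fluorescence polarization read at 480/520 nm; relative FP loss versus reference controls gave remaining enzyme activity.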
Regarding `Sc1nncc2ccccc12`, the Inhibition % was 8.48%.
For `Cc1ccc(CN(C)C(=O)CCl)o1` the value was 40.8%; for `O=S(=O)(F)c1ccc(S(=O)(=O)Nc2ccnnc2)cc1`, 8.23%; for `Cc1ccc(S(=O)(=O)F)c2c1NCCC2`, 4.21%.
Under `OC1(C2CO2)CCCC1` (centres unmarked) stands 3.59%; under `CC1(C)OB(c2ccc(C(F)C(F)(F)F)cc2)OC1(C)C` (centres unmarked), 3.09%.
Under `N#Cc1ccc(N2CCC3(CCOC3)C2)cn1` (centres unmarked) stands -4.97%; under `CN(Cc1ccsc1)C(=O)CCl`, 37.6%; under `C=CC(=O)N(C)C1CCCc2cccnc21` (centres unmarked), 7.75%.
With `O=C(CCl)c1ccc2c(c1)CCN(C(=O)C(F)(F)F)C2`, the Inhibition % stood at 2.68%.
Under `C=CC(=O)N1CCN(c2ncccn2)CC1` stands 9.58%.
As for `CN(C)Cc1ccc(B2OC(C)(C)C(C)(C)O2)s1`, the Inhibition % came out at 5.59%.
For `O=C(CCl)NCCCN1CCCC1=O` the value was 3.35%.
For `O=C1OCCC1Sc1ncnc2ccccc12` (centres unmarked) the value was 54.5%; for `O=S(=O)(C=Cc1ccccc1)NCc1cccnc1`, 15.5%.
For `Sc1ccc(-c2ccco2)nn1` the value was 57.3%; for `CS(=O)C1(CNC(=O)c2cccc(S(=O)(=O)F)c2)CCC1` (centres unmarked), 97.3%.
On to `Cc1cc(C(=O)CCl)ccc1F`, for which the Inhibition % is reported as 24.6%.
As to `NC(=O)c1csc(C(=O)CCl)c1`, the Inhibition % was 101%.
Under `CS(=O)(=O)OCC1(C#N)CCCCC1` stands 8.05%; under `N#CC1(NC(=O)CCl)CCC1`, 20.1%; under `Cn1cc(NS(=O)(=O)c2ccc(S(=O)(=O)F)cc2)cn1`, 33%.
Under `O=c1onc(-c2cnccn2)n1Cc1cccc(F)c1` stands -2.87%; under `Cc1cc(C=C(C#N)C(=O)NCC2CCCO2)ccc1F` (centres unmarked), 2.68%.
Under `C=CC(=O)NC1CCCN(c2ncccn2)C1` (centres unmarked) stands 4.88%; under `C=CC(=O)N1CCN(c2ccc(OC)cn2)CC1`, 5.59%.
On to `O=C(CCl)Nc1ccc2[nH]c(C(F)(F)F)nc2c1`, for which the Inhibition % was determined as 45%.
As to `CC1(C)OB(c2cc(Cl)cc(Cl)c2)OC1(C)C`, the Inhibition % was found to be 81%.
`Cc1ccc(F)c(N(C#N)Cc2nnc(C)o2)c1`: the Inhibition % is on record as 69%.
For `COC(=O)Nc1ccc(S(=O)(=O)F)cc1` the value was 34.7%; for `COC(=O)c1ccc(C)c(NC(=O)CCl)c1`, 3.25%; for `NC(=O)C1CCCN(S(=O)(=O)C=Cc2ccccc2)C1` (centres unmarked), 6.58%.
`Cn1ncc(C(=O)O)c1C#N`: the Inhibition % is 13.7%.
Under `N#Cc1ncccc1N1CCc2ccccc2C1` stands 26.9%; under `C=CC(=O)Nc1ccc2nc(C3CC3)oc2c1`, 11.6%.
Take `CC(C)N1CCC(NC(=O)CCl)CC1.Cl`: the Inhibition % is listed as 2.57%.
For `Cl.O=C(CCl)NCC(c1ccccc1Cl)N1CCCC1` (centres unmarked) the value was 3.25%; for `Cc1oc(C(N)=O)cc1C(=O)CCl`, 30.9%; for `CC1CC(N2CCc3c(nc(C4CC4)n3C)C2)C(=O)O1` (centres unmarked), 5.37%.
With `NS(=O)(=O)c1cccc(NC(=O)CCCl)c1`, the Inhibition % turned out to be 4.37%.
Under `CN(C)C=CC(=O)c1cc2ccccc2o1` stands 0.589%; under `COc1ccc(-c2ccncc2)cc1B(O)O`, 6.7%; under `O=C(O)C=CC(=O)Nc1ccc(F)c(Cl)c1`, 8.72%.
For `CCNS(=O)(=O)c1ccc(B2OC(C)(C)C(C)(C)O2)c(C)c1` the value was 5.32%; for `O=C1CN(C(=O)CCl)CCN1`, 62.6%.
Under `Cc1c(C#N)c(NC(=O)CCl)n(C2CCCCC2)c1C` stands 15.6%; under `O=C1CC2(CCCC2)N1`, 4.3%; under `O=C(CCl)N1CCc2[nH]c3ccccc3c2C1`, -3.49%.
On to `CS(=O)(=O)c1ccc(OCCCl)cc1`, for which the Inhibition % is recorded as 4.09%.
Under `O=c1[nH]c(-c2cccs2)no1` stands 3.67%.
For the compound `N#CC1(CCCl)CCCCC1`, the Inhibition % came to 3.15%.
Take `O=C(O)CCN1C(=O)CSC1=O`: the Inhibition % is 13%.
As to `O=S(=O)(C=Cc1ccc(Cl)cc1)NCC1CCCO1` (centres unmarked), the Inhibition % is recorded as 6.48%.
Consider `N#Cc1nc(C2CC2)oc1N1CCN(C(=O)C2CC2)CC1`, for which the Inhibition % came out at 5.36%.
Regarding `C=CC(=O)N1CCC(c2nccn2C)C1` (centres unmarked), the Inhibition % amounted to 5.02%.
As to `C=CC(=O)NCC1c2ccccc2C(=O)N1C` (centres unmarked), the Inhibition % is listed as 7.14%.
For `Cc1ccnc(NS(=O)(=O)c2ccc(S(=O)(=O)F)cc2)n1` the value was 36.3%.
Under `O=C(CCl)NC(=O)Nc1ccc2c(c1)OCCCO2` stands 7.15%.
For `O=C(CCl)N1N=C(c2ccco2)CC1c1cccs1` (centres unmarked) the value was 12.6%.
Take `COC(=O)c1ccccc1N(C)C(=O)CCl`: the Inhibition % stood at 6.59%.
Under `COc1ccc(B2OC(C)(C)C(C)(C)O2)c(N)c1` stands 56%; under `O=C(O)CNS(=O)(=O)C=Cc1ccccc1`, 84.3%; under `CC(=O)Nc1ccc(S(=O)(=O)F)cc1`, 15.8%.
With `O=C(CCl)N1CCc2sccc2C1`, the Inhibition % is on record as 83.6%.
Under `O=C(CCl)Nc1nc2ccc([N+](=O)[O-])cc2s1` stands 6.68%; under `CCC1(c2ccccc2)NC(=O)N(NC(=O)CCl)C1=O` (centres unmarked), 6.48%.
Under `COc1c(C)cc(S(=O)(=O)n2nc(C)cc2C)c(C)c1C` stands 7.42%; under `Cc1ccsc1-c1nnc(NC(=O)CCl)o1`, 10.8%; under `N#Cc1ncccc1Cl`, 0.27%.
In the case of `C=CC(=O)Nc1cc2ccccc2nn1`, the Inhibition % was 95%.
Under `Cn1nccc1[C@@H]1OCC[C@H]1CN1CC=C(B(O)O)CC1` stands 44.8%.
For `Cl.O=S(=O)(F)CCNc1ccc(F)cc1` the value was 36.8%; for `Cc1coc(B2OC(C)(C)C(C)(C)O2)c1`, 4.69%.
Under `O=C(CCl)N(C1CCCCC1)C1CCS(=O)(=O)C1` (centres unmarked) stands 1.27%; under `O=S(=O)(F)c1ccc(-c2cn(Cc3cc(C4CC4)no3)nn2)cc1`, 3.46%.
On to `O=C(CCl)N1CCCCCC1`, for which the Inhibition % was found to be 14.9%.
For `N#CC(=Cc1ccccc1)C(=O)O` the value was 0.493%; for `CC(=O)Nc1cccc(NC(=O)CCl)c1`, 19.2%.
For `Cc1[nH]c2ccccc2c1C(=O)CCl` the value was 6.53%; for `CN(CC(=O)Nc1ccccc1Cl)C(=O)CCl`, 42.3%; for `CC1(C)OB(c2c(Cl)cccc2Cl)OC1(C)C`, 1.49%.
On to `CN(Cc1ccccc1Br)C(=O)CCl`, for which the Inhibition % is 93.9%.
Under `CN(CC(=O)Nc1ccccc1C(F)(F)F)C(=O)CCl` stands 17.5%; under `C=CC(=O)NCc1cc2n(n1)CCCC2`, 10.1%; under `Cc1nn(S(=O)(=O)c2ccccc2)c(C)c1C`, 6.77%.
Take `Cn1cc(NS(=O)(=O)C=Cc2ccccc2Cl)cn1`: the Inhibition % came out at 28.6%.
For `O=C(NCCCS(=O)(=O)F)c1cccs1` the value was 98.9%; for `O=C(O)c1coc(C(=O)CCl)c1`, 96.1%; for `COc1ccc(C2CCCN2C(=O)n2ccnc2)cc1` (centres unmarked), 6.77%.
Regarding `O=C(CCl)NCC#Cc1ccccc1`, the Inhibition % is listed as 1.08%.
Under `COc1cc(NC(=O)OC(C)(C)C)ccc1B1OC(C)(C)C(C)(C)O1` stands 14.5%; under `COc1ccc(S(=O)(=O)n2ccc(C)n2)cc1`, 7.42%; under `O=C(Cc1ccc(S(=O)(=O)F)cc1)Nc1ccccc1Cl`, 12.8%.
Regarding `O=C(CCl)Nc1ccc(I)cc1`, the Inhibition % worked out at 93.2%.
For `CCN1CCN(c2oc(-c3ccco3)nc2C#N)CC1` the value was 9.73%; for `C=CC(=O)Nc1ccccn1`, 3.17%.
For `Cc1cccc(C)c1N1C(=O)CN=C1S` the value was 1.33%; for `O=C1NC(c2ccccc2)C12CCCC2` (centres unmarked), 3.32%; for `O=C(CCCl)Nc1ccc(F)cc1`, 5.87%.
For `O=C(CCl)Nc1ccc(Cl)c(C(F)(F)F)c1` the value was 26.2%; for `Cl.ClCCc1nc2ccccc2[nH]1`, 3.05%.
As to `Nc1cccnc1S`, the Inhibition % worked out at 101%.
Under `CC(=O)c1ccc(F)c(B2OC(C)(C)C(C)(C)O2)c1` stands 5.97%; under `O=C(O)CCNS(=O)(=O)C=Cc1ccccc1`, 6.07%.
As to `C=CC(=O)N1CCN(C)c2cc(F)ccc21`, the Inhibition % is given as 14.6%.
Under `N#Cc1ncccc1N1CCC=C(F)C1` stands 20.1%; under `Cc1ccc(NC(=O)CCl)cc1C`, 34.8%; under `CCC1(C(=O)Nc2cccc(S(=O)(=O)F)c2)CCC1`, 93.8%.
For `O=C(CCl)Nc1cc(Cl)ccc1-n1cncn1`, the Inhibition % is 11%.
Under `O=C(O)Cn1nc(-c2ccc(F)cc2)oc1=O` stands 12.4%; under `O=C(C1CCOCC1)N1CCC(S(=O)(=O)F)C1` (centres unmarked), 19.5%.
Under `O=C(CCl)N1CCN(S(=O)(=O)c2ccccc2)CC1` stands 8.48%.
For `COc1cccc(CN(C)C(=O)CCl)c1OC` the value was 74.5%; for `O=C(CCl)N(Cc1ccco1)c1ccccc1`, 17.8%; for `O=C(CCl)N1CCNC1=O`, 78%.
In the case of `COC(=O)c1ccc(Cl)cc1S(=O)(=O)F`, the Inhibition % is listed as 96.1%.
Under `CC(C)c1nc(C(C)Nc2ccc(C#N)nc2)cs1` (centres unmarked) stands 3.63%.
Under `C=CC(=O)NCc1ccc(C)s1` stands 1.04%; under `CCN(CC)S(=O)(=O)c1cccc(NC(=O)CCl)c1`, 22.5%.
Under `COc1ccc(NC(=O)CCl)c([N+](=O)[O-])c1` stands 10.4%; under `O=C(CCl)c1ccc2[nH]c(=O)oc2c1`, 2.68%; under `N#Cc1ccc(S(=O)(=O)F)cc1`, 60.6%.
As for `CN(c1cnn(C)c1)S(=O)(=O)c1ccccc1S(=O)(=O)F`, the Inhibition % worked out at 98.1%.
On to `Cc1cc(C(=O)CCl)c(C)n1-c1ccc2c(c1)OCCO2`, for which the Inhibition % is reported as 63.9%.
Under `c1ccc(N2CCN(CC3OCCO3)CC2)cc1` stands 5.86%; under `Cc1ccc(CN(C)C(=O)CCl)c(C)c1`, 65.7%.
For `CN(Cc1cccs1)C(=O)CCl` the value was 36.6%.
As to `C=CC(=O)N(C)CC(=O)Nc1cc(C)on1`, the Inhibition % was found to be 7.52%.
